Screening results: PubChem, National Center for Advancing Translational Sciences (NCATS)
CHX counter – counter-screen for Shiga toxin inhibitors: cycloheximide protein synthesis inhibition | max response, % | cell reporter, cycloheximide protein synthesis inhibition counterscreen | actives 12% (n = 300,000); in the data active = max response mostly above about 13%, no sharp cut-off; inactive = mostly below about 14%; note: read at 38.3 µM for the half of the compounds with a filed dose
Shiga inhibitor – Shiga toxin inhibition | Vero cells, Shiga toxin protein synthesis inhibition reporter | inhibition, % at 38.7 µM | actives 9.2% (n = 290,000) | AID 2315; in the data active = inhibition mostly above about 28%, no sharp cut-off; inactive = mostly below about 43%
TbPYK inhibitor – T. brucei pyruvate kinase inhibition. Potency, µM (top dose mostly 76.8 µM), actives largely listed as inhibitors. Q57TT1. actives 0.12% (n = 410,000). TbPYK enzyme, Kinase-Glo Plus ATP luminescence, 45 min; note: nearly all actives have a fitted effect of over 50% in size
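Luminescent Kinase-Glo Plus end-point after 45 min room-temperature reaction of T. brucei pyruvate kinase started with 130 uM ADP (final). Buffer TEA 50 mM pH 7.2 with KCl, MgCl2, BSA, Tween-20; titration-based qHTS with fitted concentration-effect curves.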
Sm TGR block – inhibitors of Schistosoma mansoni thioredoxin glutathione reductase | Q962Y6 | purified TGR, DTNB reduction, TNB absorbance 405 nm | Potency, µM (doses to about 114 µM), hits mostly inhibitors | actives 3% (n = 360,000) | AID 485364; note: nearly all actives have a fitted effect of over 60% in size
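First, TGR (20 nM dispensed) and NADPH were mixed with compound. Second, a 15 min room-temperature incubation followed. Third, further NADPH and then DTNB were added to start the reaction. Finally, TNB absorbance was monitored kinetically.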
LmPK inh – blocks Leishmania mexicana pyruvate kinase activity | Q27686 | purified LmPK, Kinase-Glo ATP luminescence, 1 h | Potency, µM (series often up to 57.5 µM), actives largely listed as inhibitors | actives 0.37% (n = 290,000) | AID 1721
Target sequence (Q27686 whole entry, looked up): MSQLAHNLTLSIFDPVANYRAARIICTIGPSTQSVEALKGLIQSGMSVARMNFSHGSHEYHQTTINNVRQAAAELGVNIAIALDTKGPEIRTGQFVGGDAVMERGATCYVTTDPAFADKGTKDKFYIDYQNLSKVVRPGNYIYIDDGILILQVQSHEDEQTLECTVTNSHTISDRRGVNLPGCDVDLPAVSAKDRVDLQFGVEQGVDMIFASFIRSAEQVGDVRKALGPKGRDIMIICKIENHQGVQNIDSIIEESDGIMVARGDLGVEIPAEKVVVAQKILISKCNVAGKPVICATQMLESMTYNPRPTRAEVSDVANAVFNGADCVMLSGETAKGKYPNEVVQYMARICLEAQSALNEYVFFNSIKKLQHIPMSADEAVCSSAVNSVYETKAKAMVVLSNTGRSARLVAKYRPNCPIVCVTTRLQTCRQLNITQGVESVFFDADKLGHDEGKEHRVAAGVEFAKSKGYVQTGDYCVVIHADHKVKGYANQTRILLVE
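Pyruvate kinase activity monitored as ATP production (luciferase luminescence). Conditions: 0.1 nM enzyme, 0.5 mM PEP, 0.1 mM ADP, 1 h, RT; normalized against uninhibited and no-enzyme wells.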
Giardia FBPA inh-1 – blocks Giardia fructose-bisphosphate aldolase activity. purified Giardia FBPA. Potency, µM (highest dose often 59.6 µM), most hits filed as inhibitors. actives 0.71% (n = 290,000). AID 2451; note: nearly all actives have a fitted effect of over 55% in size
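40 nM FBPA preincubated 10 min at RT with compound (up to 57.5 uM final), then substrate plus GAPDH/TPI/NAD/arsenate coupling and diaphorase/resazurin added. Fluorescence read after 20 min at RT, 525/598 nm.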
Giardia growth – blocks growth of Giardia lamblia trophozoites | shares compounds with Giardia FBPA inh-1 | Giardia lamblia trophozoite growth inhibition | Potency, µM (highest dose often 57.5 µM), usual class: inhibitors | actives 5% (n = 1,500) | AID 2785;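 note: trophozoites exposed to compound for 48 h at 37 °C; nearly all actives have a fitted effect of over 70% in size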
Mammal cell tox – counter-screen for Giardia aldolase inhibitors: mammalian cell toxicity | shares compounds with Giardia FBPA inh-1 | mammalian cell viability counter-screen, qHTS | Potency, µM (highest dose often 57.5 µM), actives largely listed as inhibitors | actives 4% (n = 1,500) | AID 2786;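 note: Chinese hamster ovary cells used as mammalian cytotoxicity surrogate; viability measured as cellular ATP by luminescence; compound exposure lasted 48 h before reading; nearly all actives have a fitted effect of over 60% in size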
Giardia FBPA inh-2 – confirmation of Giardia fructose-bisphosphate aldolase inhibitors | shares compounds with Giardia FBPA inh-1 | purified Giardia aldolase enzyme activity, qHTS | Potency, µM (highest dose often 57.5 µM), most hits filed as inhibitors | actives 5% (n = 1,500) | AID 2787; note: nearly all actives have a fitted effect of over 45% in size
Rabbit FBPA inh – rabbit FBP aldolase inhibition by Giardia aldolase hits | shares compounds with Giardia FBPA inh-1 | Rabbit muscle FBPA enzyme inhibition, selectivity counter-screen | Potency, µM (titrated, usually from 57.5 µM), usual class: inhibitors | actives 4% (n = 1,500) | AID 2794; note: nearly all actives have a fitted effect of over 60% in size
GAPDH coupling – GAPDH inhibition flagged for Giardia aldolase hits. shares compounds with Giardia FBPA inh-1. Potency, µM (doses to about 57.5 µM), hits mostly inhibitors. GAPDH coupling enzyme counterscreen, biochemical, qHTS. actives 6% (n = 1,500); note: nearly all actives have a fitted effect of over 55% in size
Each line names hits and unclear results; the compound was inactive in the other large screens (follow-up assays come after a bar, where shown); [ ] = dose if it differs, or a comment. This is one part of a sample in which hits are shown more often than they occur. Unless noted, calls come from the whole dose curve; as a rule, active = well fitted curve in the direction sought with a large enough effect; inconclusive = small, poorly fitted or top-dose-only effect, or another doubt; inactive = no such curve, though single readings can be large; an effect the other way counts as inactive or inconclusive.

O=c1c(O)cccc2cc(O)c(O)c(O)c12	Sm TGR block 8.91µM, Giardia FBPA inh-1 14.1µM | Giardia growth inactive | Mammal cell tox inactive | Giardia FBPA inh-2 10.3µM | Rabbit FBPA inh 16.3µM | GAPDH coupling 36.6µM
COc1cc(OC)cc(C(=O)N2CCN(Cc3ccccc3[N+](=O)[O-])CC2)c1	Giardia FBPA inh-1 18µM | Giardia growth inactive[10.4 µM] | Mammal cell tox inactive | Giardia FBPA inh-2 inactive | Rabbit FBPA inh inactive | GAPDH coupling inactive
COc1cc2[nH]c(=S)n(Cc3ccc(C)cc3)c(=O)c2cc1OC	none
O=C(Cc1ccccc1)Nc1ccc(NC(=O)Cc2ccccc2)c(Cl)c1	none
O=[N+]([O-])c1cccc(CN2CCN(Cc3ccc(Cl)cc3)CC2)c1	Giardia FBPA inh-1 18µM | Giardia growth inconclusive | Mammal cell tox inactive | Giardia FBPA inh-2 inactive | Rabbit FBPA inh inactive | GAPDH coupling inactive
CCCCc1nnc(NC(=O)CSCc2cc(=O)n3cc(C)sc3n2)s1	Giardia FBPA inh-1 4µM | Giardia growth inactive | Mammal cell tox inconclusive | Giardia FBPA inh-2 inconclusive | Rabbit FBPA inh inactive | GAPDH coupling inactive
N#C/C(=C/N1CCOCC1)c1ccccc1	none
COc1ccccc1C(=O)COC(=O)c1cccs1	none (no result: CHX counter, Shiga inhibitor, Sm TGR block, LmPK inh, Giardia FBPA inh-1)
CCc1cc(-c2n[nH]c(=S)n2N)n(C)n1	Giardia FBPA inh-1 9.98µM | Giardia growth inconclusive | Mammal cell tox inactive | Giardia FBPA inh-2 inactive | Rabbit FBPA inh inactive | GAPDH coupling inactive
COc1ccc(CNc2ncncc2-c2ccccc2C(F)(F)F)c(OC)c1	none (no result: CHX counter, Shiga inhibitor, TbPYK inhibitor, Sm TGR block, LmPK inh)
C=C1CCC(O)C/C1=C\C=C1/CCCC2(C)C1CCC2C(C)CCCC(C)C (stereo not drawn)	none (no result: CHX counter, Shiga inhibitor, TbPYK inhibitor, Sm TGR block, LmPK inh)
N=C1/C(=C\c2ccc(SCc3ccccc3)o2)C(=O)N=C2SC(CC(=O)N3CCOCC3)=NN12	none
CC(C)(C)c1ccccc1OCCCCCn1ccnc1	Giardia FBPA inh-1 17.7µM | Giardia growth inactive | Mammal cell tox inactive | Giardia FBPA inh-2 inactive | Rabbit FBPA inh inactive | GAPDH coupling inactive
COc1cccc(N2CCN(C(=O)CCCn3c(=O)[nH]c4ccc(Br)cc4c3=O)CC2)c1	none (no result: CHX counter, Shiga inhibitor, LmPK inh, Giardia FBPA inh-1)
CN(CC(=O)Nc1sccc1C(N)=O)S(=O)(=O)c1ccc(Cl)cc1	none (no result: CHX counter, Shiga inhibitor, Sm TGR block, LmPK inh, Giardia FBPA inh-1)
Cc1cccc(C)c1OCCCn1ccnc1	Giardia FBPA inh-1 22.4µM | Giardia growth inactive | Mammal cell tox inactive | Giardia FBPA inh-2 inactive | Rabbit FBPA inh inactive | GAPDH coupling inactive
Cn1c(CCNC(=O)c2ccccc2)nc2cc(NC(=O)c3ccco3)ccc21	Sm TGR block inconclusive
COc1ccc2cc3cc(C(=O)NCCN4CCc5ccccc5C4)sc3nc2c1	CHX counter 21, Shiga inhibitor 47, Giardia FBPA inh-1 16µM | Giardia growth inactive[10.4 µM] | Mammal cell tox inactive | Giardia FBPA inh-2 inactive | Rabbit FBPA inh inactive | GAPDH coupling inactive
CCc1ccccc1NC(=O)C1CCN(c2nc3ccccc3[nH]2)CC1	none (no result: CHX counter, Shiga inhibitor, LmPK inh, Giardia FBPA inh-1)
O=C(c1cccc(F)c1)N1CCN(Cc2cccc(Br)c2)CC1	Giardia FBPA inh-1 14µM | Giardia growth inactive | Mammal cell tox inactive | Giardia FBPA inh-2 inactive | Rabbit FBPA inh inactive | GAPDH coupling inactive
COc1ccc(CN2CCN(Cc3c[nH]c4ccccc34)CC2)cc1	Giardia FBPA inh-1 inconclusive | Giardia growth inactive | Mammal cell tox inactive | Giardia FBPA inh-2 inactive | Rabbit FBPA inh inactive | GAPDH coupling inactive
